Experimental data: publication PMC4336329 (PLoS ONE, 2015)
The whole screen tested about 310,000 compounds, of which about 2,200 (0.71%) showed an effect of 50% or more. Effects have a minus sign here. The sample holds strong results, similar compounds and a random draw of the others, so the mix is not that of the screen.

target: human ether-à-go-go-related gene (hERG) potassium channel (human, UniProt Q12809); test: primary screen, population patch clamp on CHO cells stably expressing hERG; higher = less effect of the substance
Sequence (Q12809 whole entry, looked up): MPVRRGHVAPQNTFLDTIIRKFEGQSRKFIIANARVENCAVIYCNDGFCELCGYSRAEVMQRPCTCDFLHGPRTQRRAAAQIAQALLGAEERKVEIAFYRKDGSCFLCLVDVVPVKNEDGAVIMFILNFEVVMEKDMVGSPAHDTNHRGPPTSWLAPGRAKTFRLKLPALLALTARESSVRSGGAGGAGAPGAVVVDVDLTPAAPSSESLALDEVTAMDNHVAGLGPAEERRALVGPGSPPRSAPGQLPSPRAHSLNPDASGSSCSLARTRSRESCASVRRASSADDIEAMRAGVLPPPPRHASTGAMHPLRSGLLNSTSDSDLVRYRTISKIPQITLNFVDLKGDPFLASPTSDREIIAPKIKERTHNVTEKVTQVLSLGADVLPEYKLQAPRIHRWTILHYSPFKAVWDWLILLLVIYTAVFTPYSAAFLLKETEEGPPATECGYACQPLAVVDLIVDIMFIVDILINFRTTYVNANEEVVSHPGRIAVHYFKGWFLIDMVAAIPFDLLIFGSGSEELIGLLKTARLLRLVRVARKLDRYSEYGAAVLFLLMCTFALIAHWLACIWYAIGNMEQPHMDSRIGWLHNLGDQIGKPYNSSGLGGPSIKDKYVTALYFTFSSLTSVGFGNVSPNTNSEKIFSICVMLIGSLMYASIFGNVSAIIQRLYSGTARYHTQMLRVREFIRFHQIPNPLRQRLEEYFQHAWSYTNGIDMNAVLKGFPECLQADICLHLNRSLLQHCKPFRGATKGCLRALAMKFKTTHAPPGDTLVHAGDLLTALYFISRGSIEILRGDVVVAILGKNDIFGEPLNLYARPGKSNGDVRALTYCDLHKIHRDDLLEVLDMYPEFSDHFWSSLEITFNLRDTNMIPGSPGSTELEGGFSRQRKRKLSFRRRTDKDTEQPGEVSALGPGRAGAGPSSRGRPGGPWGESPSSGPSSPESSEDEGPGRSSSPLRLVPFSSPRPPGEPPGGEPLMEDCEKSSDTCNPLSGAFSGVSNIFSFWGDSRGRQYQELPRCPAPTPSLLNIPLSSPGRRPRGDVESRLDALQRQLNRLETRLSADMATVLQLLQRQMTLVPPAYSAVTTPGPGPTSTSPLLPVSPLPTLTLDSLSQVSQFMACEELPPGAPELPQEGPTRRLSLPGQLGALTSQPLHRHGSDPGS

Row | SMILES | hERG current change (%, negative = inhibition) at 1uM [%]
1 | COc1ccc(Cc2n[nH]c(=S)n2NC(=O)Nc2ccc(Cl)c(Cl)c2)cc1 | 10.2
2 | O=C(c1cccc(S(=O)(=O)N2CCOCC2)c1)N(Cc1ccco1)Cc1cccs1 | -6.4
3 | O=C1C=C(N2CCCCC2)C2(CCCCC2)O1 | 10.8
4 | COc1ccc(C(=O)N2CCN(C3CCN(Cc4ccccc4)CC3)CC2)cc1OC | -14.5
5 | COCCNc1c(-c2cc3ccc(C)c(C)c3[nH]c2=O)nc2ccccn12 | -77
6 | Cc1cccc(C(=O)NCCCNC(=O)c2ccc(C)nc2)c1 | 10.6
7 | O=C(NCC1CCCN(Cc2cccc(OCCO)c2)C1)c1ccc(F)cc1 (stereo not drawn) | 2.83
8 | CCN1CCN(S(=O)(=O)c2cc(OC)ccc2OC)CC1 | 19
9 | NC(=O)[C@H]1CC2(CC(c3cccc(NC(=O)CC(c4ccccc4)c4ccccc4)c3)=NO2)CN1C(=O)CC(c1ccccc1)c1ccccc1 (stereo partly drawn) | 14.8
10 | CCOC(=O)C1=CC[C@H]2c3c(c4ccccc4n3C)C[C@H]1N2C | 15.5
11 | CCOCCCn1c(=NC(=O)c2ccco2)c(C(=O)OCC)cc2c(=O)n3cccc(C)c3nc21 | -73.9
12 | COc1ccc(C2c3ccc4ccccc4c3Oc3ncn(CCCN(C)C)c(=N)c32)cc1 (stereo not drawn) | -29
13 | COc1ccc(OC)c(NC(=O)NC2CCCCCCC2)c1 | 9.24
14 | Clc1ccc(CN2CCC(Cc3ccccc3)CC2)cc1 | 12.3
15 | CCOc1ccc2nc(NC(=O)c3cc([N+](=O)[O-])ccc3N3CCOCC3)sc2c1 | 8.4
16 | O=C1C2CCCCN2C(=O)N1CCCCN1CCN(c2ccc(F)cc2)CC1 (stereo not drawn) | -7.05
17 | Cc1ccc(C)c(NC(=O)C2CC(O)CN2C(=O)OCc2ccccc2)c1 (stereo not drawn) | 2.34
18 | CCCCN(C)C(=O)c1cc2c(s1)-c1ccccc1S(=O)(=O)C2 | -6.69
19 | CCn1cc([N+](=O)[O-])c(C(=O)N2N=C(c3ccc(O)c(OC)c3)CC2c2ccccc2O)n1 (stereo not drawn) | 18.1
20 | COc1ccc(NC(=O)Nc2cc(C(=O)O)ccc2N2CC3CC(C2)c2cccc(=O)n2C3)c(OC)c1 (stereo not drawn) | 5.08
21 | COc1cc(CN(C)CCc2ccccc2)ccc1OCc1ccccc1 | -12.2

Row | SMILES | hERG current change (%, negative = inhibition) at 1uM [%]
22 | CCCCCCCCCCOC(=O)Cn1c(COc2ccc(OC)cc2)[n+](C)c2ccccc21.[Cl-] | -70.9
23 | COc1cc(NC(=O)c2sc3nc(C)nc(N4CCOCC4)c3c2C)cc(OC)c1OC | 30.1
24 | COc1cccc(CC2(CO)CCCN(Cc3ccc(OC)c(C)c3OC)C2)c1 (stereo not drawn) | -80.2
25 | O=C(Cn1cnc2ccccc21)Nc1ccc(F)c(F)c1 | 3.75
26 | Cc1cc2oc(C(=O)N3CCN(CCc4ccccn4)CC3)c(C)c2cc1C | -6.88
27 | CC(NC(=O)c1cccc(S(=O)(=O)N(C)C)c1)c1nc2ccccc2[nH]1 (stereo not drawn) | 9.08
28 | COCCCn1c(SCC(=O)Nc2cccc(C)n2)nnc1-c1ccco1 | -20.6
29 | CC(C)CCNC(=O)c1cc(-c2cccs2)nc2ccccc12 | 2.51
30 | Cc1ccc(NCc2nnc(SCC(=O)NCc3ccco3)n2CC2CCCO2)cc1Cl (stereo not drawn) | -5.15
31 | CNS(=O)(=O)c1cccc(C(=O)OCC(=O)c2cc3ccccc3o2)c1 | 21
32 | CCCN1C2CCCC1CC(NC(=O)c1ccc(F)cc1)C2 (stereo not drawn) | -29.7
33 | COc1cc2c(cc1OC)C1Cc3ccc(OC)c(OC)c3C[N+]1([O-])CC2 (stereo not drawn) | 14.1
34 | CCS(=O)(=O)N1Cc2ccccc2CC1C(=O)Nc1ncc(C)s1 (stereo not drawn) | 7.83
35 | Cc1ccc(C(=O)NCCCn2ccnc2)cc1[N+](=O)[O-] | 11.9
36 | COc1ccc(NC(=O)CSc2nc3ccccc3c(=O)n2CCCO)cn1 | -26.1
37 | COc1ccc(OCC(=O)N2CCN(C(=O)c3ccc([N+](=O)[O-])cc3)CC2)cc1 | -43.2
38 | COc1ccc(N(C(=O)c2ccc(Cl)cc2)C2=CC3CCC(C2)N3C)cc1.Cl (stereo not drawn) | -76.1
39 | CN1C(=O)c2ccccc2C(C(=O)O)C1c1cccc(Cl)c1 (stereo not drawn) | 8.65
40 | C=CCNC(=S)N1CCN(c2ccc([N+](=O)[O-])cc2)CC1 | -52.1
41 | CCOC(=O)c1cnc2c(C(=O)OC)cccc2c1NCc1ccco1 | -71.4
42 | CN1CCN(C(=O)/C(=C\c2cccs2)NC(=O)c2cccs2)CC1 | -77.3
